ERAP1 inh – human ERAP1 aminopeptidase inhibitors, primary screen, biochemical, single point, plate reader; actives 0.15% (n = 340,000); Endoplasmic reticulum aminopeptidase 1 (Homo sapiens), Q9NZ08; inhibition, % at 10.7 µM; recombinant ERAP1, Leu-AMC fluorescence, 60 min;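 active = mean replicate inhibition of at least 30%, or all replicates individually reaching that 30% level; inactive = mean below 30% and not every replicate reaching it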
CASP6 VEID inh – human caspase-6 inhibitors, primary screen, biochemical, VEID-R110 fluorescence, single point, set 2 | AID 686996, 2013 | inhibition, % at 12.5 µM | actives 0.53% (n = 350,000) | P55212 | purified caspase-6, Z-VEID-R110 cleavage fluorescence;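 active = mean inhibition across replicates at least about 35%, with every replicate also reaching that limit, limit read from the data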
Target sequence (P55212 24-179 limits assumed): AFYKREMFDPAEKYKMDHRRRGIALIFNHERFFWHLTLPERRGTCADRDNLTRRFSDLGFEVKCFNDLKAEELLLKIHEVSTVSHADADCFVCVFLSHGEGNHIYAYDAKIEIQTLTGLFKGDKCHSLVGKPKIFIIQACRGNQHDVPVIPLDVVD
Target sequence (P55212 194-293 limits assumed): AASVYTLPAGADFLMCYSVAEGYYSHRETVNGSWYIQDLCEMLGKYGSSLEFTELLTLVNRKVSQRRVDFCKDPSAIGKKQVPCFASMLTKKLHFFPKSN
GSIS activator – GLuc luminescence reporter in INS-1E cells, primary screen for activators of glucose-dependent secretion of insulin. INS-1E GLuc reporter insulin secretion, 2-3 h. activation, % at 16.6 µM. actives 0.61% (n = 370,000). AID 743287, 2014;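 active = lowest replicate activation of at least 40%, so every replicate reaches that level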
SIRT5 block – SIRT5 desuccinylase inhibitors, primary screen, biochemical, fluorescence imaging, single point, set 5; inhibition, % at 15 µM; actives 1.1% (n = 330,000); Purified SirT5, succinyl-peptide AMC, trypsin-coupled fluorescence; AID 652115, 2013; in the data active = inhibition above about 15%
Target sequence (Q9NXA8 whole entry, looked up): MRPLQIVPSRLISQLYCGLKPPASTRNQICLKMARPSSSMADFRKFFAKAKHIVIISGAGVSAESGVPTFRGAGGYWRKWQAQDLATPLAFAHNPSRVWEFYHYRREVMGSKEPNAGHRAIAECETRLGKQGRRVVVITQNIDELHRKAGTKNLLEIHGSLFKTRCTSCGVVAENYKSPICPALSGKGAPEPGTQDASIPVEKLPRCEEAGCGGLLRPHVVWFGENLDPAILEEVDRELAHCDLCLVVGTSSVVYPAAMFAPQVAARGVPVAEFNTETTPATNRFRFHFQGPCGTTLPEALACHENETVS
FGF22 binding-1 – binders of human FGF22 protein, primary screen, FGF22 synaptogenesis inhibitor project, biophysical, thermal shift, single point. actives 1.5% (n = 340,000). recombinant FGF22 thermal shift, SYPRO orange fluorescence; percent of sucrose octasulfate shift, DMSO zero. activity (Tm shift, normalised), % at 9.99 µM;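 active = mean Tm shift, scaled 0 neutral to 100 positive control, at about 1.3% or above, every replicate too, limit read from the data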
FGF22 binding-2 – binders of human FGF22 protein, dose response, FGF22 synaptogenesis inhibitor project, biophysical, thermal shift, cherry-pick retest. AID 720646, 2013. recombinant FGF22 thermal shift, SYPRO orange fluorescence. thermal shift activity, °C (ΔTm) at 38 µM. shares compounds with FGF22 binding-1. actives 2% (n = 1,000);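 active = fitted rise in melting shift crosses a set limit at or below the top valid dose tested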
SYPRO no-protein – compound-only thermal shift signal without protein, dose response, artefact control for FGF22 binder project, biochemical, cherry-picked samples, RT-PCR instrument; shares compounds with FGF22 binding-1; compound-only SYPRO orange thermal shift counter-screen, no protein; AC50, µM (doses to about 38 µM); actives 2% (n = 1,000);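 active = rising signal whose fitted curve reaches the 0.54 level within the top valid dose, showing a melting point, actives reach about 13 µM in these data; inactive = the rest, including activity in the opposite direction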; also: value is where the raw curve crosses a fixed level and not half-maximal
A number is an active result; i = inactive; nt = not tested or not shown; ! = not confirmed by another sample. Rows were chosen to be rich in hits. Some 3.3% of all compounds tested hit in one or more screens of this group.

SMILES | ERAP1 inh | CASP6 VEID inh | GSIS activator | SIRT5 block | FGF22 binding-1 | others
CCOc1ccc(C(=O)N/N=C/c2cc(Cl)ccc2[N+](=O)[O-])cc1 | nt | nt | 92 | nt | nt
COc1ccc(CN(C)C[C@H]2OCCCC[C@@H](C)Oc3ccc(NS(=O)(=O)c4cn(C)cn4)cc3C(=O)N([C@H](C)CO)C[C@@H]2C)cc1 | i | i | i | i | i
C[C@H]1CN([C@@H](C)CO)C(=O)c2cc(/C=C/c3ccccc3)cnc2O[C@@H]1CN(C)C(=O)Cc1cccnc1 | i | i | i | i | i
COc1ccc(NC(=O)c2ccco2)c([N+](=O)[O-])c1 | nt | nt | i | nt | nt
O=C(N/N=C/c1c[nH]c2ccccc12)c1ccc2c(c1)OCCO2 | i | i | nt | i | 1.6 | FGF22 binding-2=i;SYPRO no-protein=i
O=[N+]([O-])c1cccc(S(=O)(=O)Nc2ccc(S(=O)(=O)Nc3nccs3)cc2)c1 | i | i | i | i | 1.6 | FGF22 binding-2=i;SYPRO no-protein=i
Cc1ccc2c(c1)sc(=NC(=O)c1cccs1)n2C | i | i | i | i | 43
CCOC(=O)Cn1c(COc2ccccc2OC)[n+](C)c2ccccc21 | i | i | nt | i | i
COC(=O)c1c(NC(C)=O)sc2c1CCN(Cc1ccccc1)C2 | i | i | nt | 18 | i
Cc1ccc(NC(=O)CSc2n[nH]c(N)n2)cc1S(=O)(=O)N1CCOCC1 | i | i | i | i | 44
NS(=O)(=O)c1ccc(N=Nc2ccc(=O)[nH]c2O)cc1 | i | 70 | i | i | i
C[C@H]1CN([C@@H](C)CO)C(=O)c2cc(C#Cc3ccccc3F)cnc2O[C@H]1CN(C)C(=O)c1ccc2c(c1)OCO2 | i | i | i | i | i
CC(=O)N1[C@@H]2Cn3c(ccc(-c4ccccc4)c3=O)[C@H]1[C@@H](C(=O)N1CCCCC1)[C@@H]2CO | i | i | i | i | i
COc1cccc(-c2cnc3c(c2)C(=O)N([C@H](C)CO)C[C@H](C)[C@H](CN(C)C(=O)Nc2ccc4c(c2)OCO4)O3)c1 | i | i | i | i | i
CCOc1ccc(CCNC(=O)COC(=O)c2cccnc2OCC)cc1OCC | nt | nt | 60.5 | nt | nt
COc1ccc(S(=O)(=O)NCC(c2cccs2)N2CCc3ccccc3C2)cc1 (centres undefined) | i | i | i | i | nt
CC(C)Oc1ccc(F)cc1-c1cc(C(=O)NCc2cccs2)[nH]n1 | i | i | i | i | 1.6 | FGF22 binding-2=i;SYPRO no-protein=i
O=C(CN1C(=O)NC2(CCOc3ccccc32)C1=O)Nc1ccc(Br)cc1F (centres undefined) | i | i | i | i | 1.7 | FGF22 binding-2=i;SYPRO no-protein=i
O=C(CC1CC1)Nc1ccc2c(c1)[C@@H]1C[C@@H](CC(=O)N3CCCCC3)O[C@H](CO)[C@@H]1O2 | i | i | i | i | i
COc1ccccc1/C=C1/SC(=S)N(CCC(=O)Nc2cccnc2)C1=O | i | i | i | i | i
CNC[C@H]1Oc2ncc(Br)cc2C(=O)N([C@H](C)CO)C[C@@H]1C | nt | nt | i | i | i
C[C@H]1CN(C)C(=O)Cc2ccccc2O[C@H]1CN(C)C(=O)OC(C)(C)C | nt | nt | i | nt | nt
C[C@H](CO)N1C[C@H](C)[C@H](CN(C)C(=O)c2cc(-c3ccccc3)on2)OCc2cnnn2CCCC1=O | i | i | i | 18! | 30! | FGF22 binding-2=i;SYPRO no-protein=i
CCC(=O)N1CC2(C1)[C@@H](c1ccccc1)[C@@H](CO)N2C(=O)NC(C)C | i | i | i | i | i
CN(C)CCCNC(=O)C[C@H]1CC[C@@H](NS(=O)(=O)c2ccc(F)cc2)[C@@H](CO)O1 | i | i | i | i | i
SMILES | ERAP1 inh | CASP6 VEID inh | GSIS activator | SIRT5 block | FGF22 binding-1 | others
C[C@H](CO)N1C[C@H](C)[C@H](CN(C)S(=O)(=O)c2ccc(F)cc2)OCc2cnnn2CCCC1=O | i | i | i | i | 1.5! | FGF22 binding-2=i;SYPRO no-protein=i
C[C@@H]1CN([C@@H](C)CO)C(=O)c2ccccc2-c2ccccc2CO[C@@H]1CN(C)Cc1ccccc1C(F)(F)F | i | i | i | i | i
CN(C)CCCNC(=O)C[C@H]1C=C[C@@H](NC(=O)c2ccccc2F)[C@H](CO)O1 | i | i | i | i | i
C[C@@H]1CN([C@@H](C)CO)C(=O)CCCn2nncc2CO[C@H]1CN(C)Cc1ccccc1C(=O)O | i | i | i | i | 1.3 | FGF22 binding-2=i;SYPRO no-protein=i
O=[N+]([O-])c1cccc(S(=O)(=O)Nc2ccc(-c3ccc(N4CCCC4)nn3)cc2)c1 | i | i | i | i | 1.6 | FGF22 binding-2=i;SYPRO no-protein=i
CC(=O)N(C)C[C@@H]1Oc2ncc(/C=C/c3ccccc3)cc2C(=O)N([C@H](C)CO)C[C@H]1C | i | i | i | i | i
O=C(CC1SC(=O)NC1=O)Nc1ccc(Cl)cc1 (centres undefined) | i | i | i | i | 6.2 | SYPRO no-protein=i
CC(C)c1ccc(NC2CCCN(C(=O)c3cc(C(C)C)[nH]n3)C2)cc1 (centres undefined) | i | i | i | i | 27.9 | FGF22 binding-2=i;SYPRO no-protein=i
COCCCNC(=O)/C(C#N)=C/c1ccc(OCC(=O)O)c(OC)c1 | i | 41 | i | i | i
Cc1cc(C)cc(OCCCN2CCC(C(O)(c3ccccc3)c3ccccc3)CC2)c1 | i | i | 182.4 | nt | i
C[C@H](CO)N1C[C@H](C)[C@@H](CN(C)C(=O)OCc2ccccc2)OCc2cn(nn2)CCCC1=O | i | i | i | i | 17! | FGF22 binding-2=i;SYPRO no-protein=i
CC1CCCCN1C(=O)CCc1nnc(Cc2c[nH]c3ccccc23)o1 (centres undefined) | i | i | i | i | 44
COc1ccc(NC(=S)NCCc2ccc(S(N)(=O)=O)cc2)c(OC)c1 | i | i | i | i | i
Cn1cnc(S(=O)(=O)N2[C@@H]3CNC[C@H]2C3c2ccc(-c3ccc(F)cc3)cc2)c1 (some centres undefined) | i | i | i | i | nt

Screens deposited in PubChem by Broad Institute.
